Active and inactive are the calls of the source.
Columns and labels:
[1] = binders of probe aFSTL3 on microarray, primary screen, stem cell growth factor project, biochemical, small-molecule microarray, fluorescence 635/667 (AID 1064); conditions: higher = more signal;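 further: measures binding of the biotinylated anti-FSTL3 antibody to printed compounds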
[2] = binders from COS7 lysate, DM2A8 probe, primary screen, torsin A project, cell lysate, small-molecule microarray, fluorescence 635/667 (AID 1065); conditions: higher = more signal, COS7 lysate expressing mutant human TOR1A
[3] = binders of probe aFGF2 on microarray, primary screen, stem cell growth factor project, biochemical, small-molecule microarray, fluorescence 635/667 (AID 1067); conditions: higher = more signal;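 further: measures binding of biotinylated aFGF2 protein to printed compounds on slides; z-score merges feature fluorescence and signal-to-noise across triplicate slides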
[4] = binders of probe aFGF10 on microarray, primary screen, stem cell growth factor project, biochemical, small-molecule microarray, fluorescence 635/667 (AID 1071); conditions: higher = more signal;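 further: score merges 667 nm spot intensity and signal to noise from triplicate slides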
[5] = molecular target: Neurogenic locus notch homolog protein 2 (Homo sapiens) (UniProt Q04721); experiment: Notch2 binders on small-molecule microarrays, primary screen, biochemical, small-molecule microarray, 635 nm fluorescence, stem cell growth factors (AID 1073); conditions: Notch2 binding, higher = more signal
[6] = molecular target: Pro-neuregulin-1, membrane-bound isoform (Homo sapiens) (UniProt Q02297); experiment: NRG1 binders on small-molecule microarrays, primary screen, psychiatric disease protein project, biochemical, small-molecule microarray, fluorescence 635/667 (AID 1075); conditions: NRG1 binding, 635 nm fluorescence, higher = more signal;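 further: score combines 667 nm spot fluorescence with signal to noise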
[7] = test system: Neuregulin-1 EGF-like domain; experiment: binders of neuregulin-1 EGF-like domain, primary screen, biochemical, small-molecule microarray, 635 nm fluorescence (AID 1081); conditions: small-molecule microarray binding, higher = more signal;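 further: binding of the protein to compounds printed on small-molecule microarray slides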
[8] = FRG1 promoter luciferase signal modulators, primary screen, FRG1 inhibition for FSHD, cell-based, C2C12 myotubes, firefly/Renilla luciferase, luminescence (AID 1084); conditions: higher = more signal, called active from +8 up or from −8 down
[9] = binders of probe aFST on microarray, primary screen, stem cell growth factor project, biochemical, small-molecule microarray, fluorescence 635/667 (AID 1086); conditions: higher = more signal;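 further: score merges 667 nm fluorescence with signal-to-noise of each printed compound spot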
[10] = binders of probe aHhip on microarray, primary screen, stem cell growth factor project, biochemical, small-molecule microarray, fluorescence 635/667 (AID 1087); conditions: higher = more signal;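 further: score merges spot fluorescence at 667nm with spot signal to noise ratio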
[11] = test system: PRMT1 (protein arginine N-methyltransferase 1); experiment: PRMT1 binders on small-molecule microarrays, primary screen, biochemical, small-molecule microarray, 635 nm fluorescence (AID 1088); conditions: small-molecule microarray binding, higher = more signal;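 further: binding of Prmt1 protein to compounds spotted on small-molecule microarray slides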
[12] = yeast growth modulation, basal conditions, primary screen, YJM789 clinical isolate, OD600, 24 h (AID 1089);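 further: growth of clinical yeast isolate S. cerevisiae YJM 789 seeded 1000 cells per well; test concentration not given here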; conditions: S. cerevisiae YJM789 growth, higher = more signal, called active from +8 up or from −8 down
[13] = fission yeast growth modulation, primary screen, strain 972, OD600, 24 h, no modulator (AID 1090);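 further: basal condition with compound alone and no growth modifier present; test concentration not given here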; conditions: S. pombe 972 growth, higher = more signal, called active from +8 up or from −8 down
[14] = S. cerevisiae growth modulation with rapamycin, primary screen, strain BY4716, OD600, 96 h (AID 1091); conditions: higher = more signal, called active from +8 up or from −8 down; further: test concentration not given here
[15] = molecular target: Torsin-1A-interacting protein 2 (Homo sapiens) (UniProt Q8NFQ8); experiment: LULL1 binders on small-molecule microarray, primary screen, cell lysate, human LULL1 lysate, 635/667 nm fluorescence (AID 1092); conditions: hLULL1 lysate binding, 635 nm fluorescence, higher = more signal;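 further: probe is lysate of COS7 cells overexpressing human LULL1; score merges per-feature 667 nm fluorescence with signal-to-noise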
[16] = E. coli growth modulation, two-sided OD650, primary screen, E. coli filamentation project, strain DRC41, 24 h (AID 1093); conditions: OD650, 24 h, higher = more signal, called active from +8 up or from −8 down;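 further: MC1000 strain lacking acrAB efflux and sulA so SOS filamentation is blocked; test concentration not given here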
[17] = small-molecule microarray binders of probe aLefty2, primary screen, biochemical, biotinylated probe, 635/667 nm fluorescence (AID 1094); conditions: higher = more signal;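 further: score merges spot fluorescence near 667 nm with spot signal-to-noise ratio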
[18] = test system: Noggin (protein binding on small-molecule microarray); experiment: Noggin binders on small-molecule microarray, primary screen, biochemical, 635/667 nm fluorescence (AID 1095); conditions: 635 nm fluorescence, higher = more signal;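 further: score merges 667 nm feature fluorescence with signal to noise over triplicate slides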
[19] = molecular target: Neurogenic locus notch homolog protein 3 (Homo sapiens) (UniProt Q9UM47); experiment: NOTCH3 binders on small-molecule microarray, primary screen, biochemical, 635/667 nm fluorescence (AID 1096); conditions: NOTCH3 binding, 635 nm fluorescence, higher = more signal
[20] = small-molecule microarray binders of probe aEGFR, primary screen, biochemical, biotinylated probe, 635/667 nm fluorescence (AID 1097); conditions: higher = more signal;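 further: probe is a biotinylated anti-EGFR antibody binding compounds printed on slides; score combines fluorescence near 667 nm and signal to noise of each spot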

Chain of Pro-neuregulin-1, membrane-bound isoform (Homo sapiens) (Q02297 whole entry, looked up, the tested form may be a part, canonical isoform): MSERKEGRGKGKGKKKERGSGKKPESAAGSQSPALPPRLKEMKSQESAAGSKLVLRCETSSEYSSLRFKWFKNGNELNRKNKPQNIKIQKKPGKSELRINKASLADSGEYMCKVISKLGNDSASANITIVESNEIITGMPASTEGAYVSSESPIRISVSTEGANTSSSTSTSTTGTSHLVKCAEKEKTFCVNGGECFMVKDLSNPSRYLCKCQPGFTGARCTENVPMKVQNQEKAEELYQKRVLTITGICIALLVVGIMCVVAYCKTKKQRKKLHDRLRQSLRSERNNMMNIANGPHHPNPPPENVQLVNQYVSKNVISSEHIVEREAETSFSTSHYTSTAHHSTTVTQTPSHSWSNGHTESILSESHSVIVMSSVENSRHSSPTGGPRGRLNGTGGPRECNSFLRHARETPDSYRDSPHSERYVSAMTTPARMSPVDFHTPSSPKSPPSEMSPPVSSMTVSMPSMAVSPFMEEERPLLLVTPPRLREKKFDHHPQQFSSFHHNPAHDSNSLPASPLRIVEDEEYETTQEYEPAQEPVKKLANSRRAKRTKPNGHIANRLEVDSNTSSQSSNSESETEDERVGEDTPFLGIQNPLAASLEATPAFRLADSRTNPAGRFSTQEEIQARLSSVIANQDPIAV
Chain of Torsin-1A-interacting protein 2 (Homo sapiens) (Q8NFQ8 whole entry, looked up): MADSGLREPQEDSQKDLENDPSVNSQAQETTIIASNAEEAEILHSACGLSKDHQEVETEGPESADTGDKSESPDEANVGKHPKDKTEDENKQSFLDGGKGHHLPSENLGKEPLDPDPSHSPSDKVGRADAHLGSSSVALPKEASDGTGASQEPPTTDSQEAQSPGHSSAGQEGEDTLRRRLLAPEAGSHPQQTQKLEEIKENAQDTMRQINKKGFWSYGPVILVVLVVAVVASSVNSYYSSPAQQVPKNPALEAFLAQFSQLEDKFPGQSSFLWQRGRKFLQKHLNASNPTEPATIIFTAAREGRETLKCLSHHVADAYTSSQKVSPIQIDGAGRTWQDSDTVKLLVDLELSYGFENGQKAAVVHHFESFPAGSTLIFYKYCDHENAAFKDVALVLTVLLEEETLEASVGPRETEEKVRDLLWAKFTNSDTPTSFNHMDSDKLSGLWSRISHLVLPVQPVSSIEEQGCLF
Chain of Neurogenic locus notch homolog protein 2 (Homo sapiens) (Q04721 whole entry, looked up, canonical isoform): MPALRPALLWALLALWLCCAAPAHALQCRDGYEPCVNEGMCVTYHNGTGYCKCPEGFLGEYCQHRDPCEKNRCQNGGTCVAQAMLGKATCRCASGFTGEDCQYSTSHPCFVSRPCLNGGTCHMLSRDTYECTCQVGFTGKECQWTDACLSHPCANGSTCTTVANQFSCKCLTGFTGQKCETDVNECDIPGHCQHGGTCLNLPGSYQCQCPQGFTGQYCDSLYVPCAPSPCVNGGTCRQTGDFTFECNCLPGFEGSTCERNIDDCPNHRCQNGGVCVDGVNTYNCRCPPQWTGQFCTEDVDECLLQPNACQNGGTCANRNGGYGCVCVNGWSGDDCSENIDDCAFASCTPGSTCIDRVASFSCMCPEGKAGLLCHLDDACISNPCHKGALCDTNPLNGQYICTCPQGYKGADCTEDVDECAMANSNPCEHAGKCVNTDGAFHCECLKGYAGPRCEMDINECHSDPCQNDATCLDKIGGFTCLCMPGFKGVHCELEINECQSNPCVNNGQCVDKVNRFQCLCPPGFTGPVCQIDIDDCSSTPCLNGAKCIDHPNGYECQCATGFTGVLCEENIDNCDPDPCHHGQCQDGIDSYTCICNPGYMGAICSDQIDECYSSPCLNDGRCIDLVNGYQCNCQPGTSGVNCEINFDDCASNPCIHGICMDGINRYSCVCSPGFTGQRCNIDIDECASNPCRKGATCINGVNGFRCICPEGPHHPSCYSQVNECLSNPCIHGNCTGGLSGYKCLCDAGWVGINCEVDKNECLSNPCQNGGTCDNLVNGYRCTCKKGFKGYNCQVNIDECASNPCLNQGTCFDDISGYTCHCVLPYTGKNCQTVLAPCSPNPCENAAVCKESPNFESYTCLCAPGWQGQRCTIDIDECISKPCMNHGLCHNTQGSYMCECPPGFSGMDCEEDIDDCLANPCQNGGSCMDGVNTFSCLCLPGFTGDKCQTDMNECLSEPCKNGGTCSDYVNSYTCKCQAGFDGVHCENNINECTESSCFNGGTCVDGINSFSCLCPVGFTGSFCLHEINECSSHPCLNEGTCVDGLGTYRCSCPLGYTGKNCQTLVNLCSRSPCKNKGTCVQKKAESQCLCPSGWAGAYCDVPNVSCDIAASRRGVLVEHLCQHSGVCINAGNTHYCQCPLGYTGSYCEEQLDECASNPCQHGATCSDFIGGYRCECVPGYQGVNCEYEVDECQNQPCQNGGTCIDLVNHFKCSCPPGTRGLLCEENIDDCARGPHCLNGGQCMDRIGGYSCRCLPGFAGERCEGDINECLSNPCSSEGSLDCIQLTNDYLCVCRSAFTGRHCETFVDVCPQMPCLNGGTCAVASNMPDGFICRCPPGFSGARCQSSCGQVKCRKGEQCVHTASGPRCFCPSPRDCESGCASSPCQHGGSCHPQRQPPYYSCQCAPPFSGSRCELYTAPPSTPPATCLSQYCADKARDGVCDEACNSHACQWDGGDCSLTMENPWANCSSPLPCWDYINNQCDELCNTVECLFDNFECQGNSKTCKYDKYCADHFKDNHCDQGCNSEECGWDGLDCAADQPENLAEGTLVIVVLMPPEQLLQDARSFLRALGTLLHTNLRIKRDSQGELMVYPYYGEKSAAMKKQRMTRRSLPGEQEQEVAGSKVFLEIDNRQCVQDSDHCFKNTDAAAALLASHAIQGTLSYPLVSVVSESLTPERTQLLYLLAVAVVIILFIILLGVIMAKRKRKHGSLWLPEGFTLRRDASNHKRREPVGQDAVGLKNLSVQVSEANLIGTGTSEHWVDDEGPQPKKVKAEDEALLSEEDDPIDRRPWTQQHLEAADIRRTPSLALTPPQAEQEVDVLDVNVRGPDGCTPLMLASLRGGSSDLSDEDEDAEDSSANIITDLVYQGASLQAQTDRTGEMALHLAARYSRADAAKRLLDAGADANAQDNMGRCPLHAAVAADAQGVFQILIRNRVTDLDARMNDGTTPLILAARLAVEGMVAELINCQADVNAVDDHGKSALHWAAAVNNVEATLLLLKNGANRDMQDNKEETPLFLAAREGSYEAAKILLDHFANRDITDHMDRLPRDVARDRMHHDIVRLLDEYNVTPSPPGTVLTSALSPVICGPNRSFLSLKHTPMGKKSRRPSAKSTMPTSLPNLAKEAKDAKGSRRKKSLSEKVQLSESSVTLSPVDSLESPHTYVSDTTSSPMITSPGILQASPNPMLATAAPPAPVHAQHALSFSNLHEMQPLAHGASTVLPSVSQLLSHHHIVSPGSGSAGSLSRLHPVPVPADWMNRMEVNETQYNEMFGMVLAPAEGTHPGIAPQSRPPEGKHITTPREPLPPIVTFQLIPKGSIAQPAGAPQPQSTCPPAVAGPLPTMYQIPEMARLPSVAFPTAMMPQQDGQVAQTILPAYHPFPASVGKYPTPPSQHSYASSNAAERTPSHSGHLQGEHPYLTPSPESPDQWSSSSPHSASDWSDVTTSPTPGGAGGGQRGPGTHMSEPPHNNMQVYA

Row | Compound | composite z-score [1] | composite z-score [2] | composite z-score [3] | composite z-score [4] | composite z-score [5] | composite z-score [6] | composite z-score [7] | z-score [8] | composite z-score [9] | composite z-score [10] | composite z-score [11] | z-score [12] | z-score [13] | z-score [14] | composite z-score [15] | z-score [16] | composite z-score [17] | composite z-score [18] | composite z-score [19] | composite z-score [20]
1 | CCCCCCCCCCC(O)C1C=CC2C(=O)N(c3ccccc3)C(=O)C2N1Nc1ccc([N+](=O)[O-])cc1 (stereo not given) | -0.325 | 0.112 | -0.0107 | 0.461 | 1.44 | 1.11 | 1.05 | 1.39 (inactive) | 0.574 | -0.199 | 1.57 | 0.0819 (inactive) | 0.23 (inactive) | 26.7 (active) | 3.25 | -0.734 (inactive) | -0.0059 | 0.186 | 1.09 | -0.0828
2 | CN(C)CCCC[C@@H]1NC(=O)[C@@H]2C[C@H](C(=O)NCCCCCCN)[C@H](c3ccc(O)cc3)N2C1=O | 1.95 | 0.58 | 0.15 | 0.727 | 0.921 | 1.39 | 1.44 | -0.0024 (inactive) | 2.16 | 0.861 | 1.18 | 0.377 (inactive) | -2.04 (inactive) | 0.638 (inactive) | 2.52 | -0.47 (inactive) | 0.892 | 0.855 | 0.526 | 0.678
3 | COC(=O)[C@@]1(Cc2ccc(OC)cc2)[C@H]2c3cc(C(=O)N4CCCC4)n(CCc4ccccn4)c3C[C@H]2CN1C(=O)c1ccccc1 | 0.587 | -0.0862 | 0.233 | 0.291 | 1.42 | 1.81 | 1.13 | 3.33 (inactive) | 0.462 | 0.251 | -1.52 | 0.328 (inactive) | 0.479 (inactive) | 0.556 (inactive) | 3.62 | -1.41 (inactive) | 0.0363 | -0.857 | -0.14 | -0.0122
4 | C=C(C(=O)CC[C@H](OC(=O)c1cccnc1)c1ccccc1OCCO)C(C)C | 0.0323 | 1.78 | -0.133 | 0.636 | 0.0984 | -0.124 | 0.962 | 0.276 (inactive) | 0.106 | -0.204 | 1.53 | -2.6 (inactive) | -0.267 (inactive) | -0.598 (inactive) | 1.58 | -0.0377 (inactive) | 0.0692 | 1.71 | 0.423 | 0.0004
5 | CC(C)C[C@@H]1NC(=O)[C@@H]2C[C@H](C(=O)NCCCCN(C)C)[C@H](c3ccc(O)cc3)N2C1=O | 0.493 | -0.202 | -0.167 | -1.02 | -1.32 | -0.343 | 0.443 | 1.92 (inactive) | -0.819 | -0.0296 | 0.577 | -0.145 (inactive) | 1.36 (inactive) | -0.367 (inactive) | 0.218 | -0.0929 (inactive) | 0.0566 | 0.118 | -0.531 | -0.218
6 | CN1C(=O)C2C=CC(C(O)C=Cc3ccc([N+](=O)[O-])cc3)N(N3CCCCC3)C2C1=O (stereo not given) | 1.79 | 1.62 | 0.556 | 1.11 | 1.69 | 1.69 | 0.932 | 4.21 (inactive) | 2.23 | 0.217 | 1.09 | -0.704 (inactive) | -7.07 (inactive) | -0.476 (inactive) | 2.79 | -1.33 (inactive) | 0.859 | 0.38 | 1.06 | 0.789
7 | COC(=O)[C@@]1(Cc2ccc(F)cc2)[C@H]2c3cc(C(=O)N4CCCC4)n(CCc4ccc(OC)c(Br)c4)c3C[C@H]2CN1C(=O)c1ccccc1 | 0.502 | 1.27 | 0.266 | 0.832 | 1.83 | 1.55 | 1.29 | -0.784 (inactive) | 1.94 | 1.68 | 1.4 | 0.0318 (inactive) | 1.53 (inactive) | 2.31 (inactive) | 3.52 | -0.224 (inactive) | 0.436 | -0.0473 | 1.03 | 0.324
8 | [N-]=[N+]=Nc1ccccc1[C@H]1OC(c2ccc(OCCCO)cc2)=N[C@@]1(CCS(=O)(=O)c1ccccc1)C(=O)N1CCOCC1 | 1.84 | 0.962 | 0.45 | 1.13 | 1.7 | 1.66 | 1.27 | 5.15 (inactive) | 1.53 | -0.372 | 1.55 | 1.17 (inactive) | 0.403 (inactive) | 4.39 (inactive) | 3.1 | 1.1 (inactive) | 0.766 | 0.245 | 1.09 | 0.561
9 | CCOC(=O)C[C@H]1[C@H](OC(=O)c2cc3ccccc3oc2=O)[C@@H](NC(=O)c2ccc3ccccc3c2)c2cc(OCCCO)ccc2N1C(=O)c1ccccc1 | -0.444 | -0.183 | 0.0087 | 0.973 | 0.525 | -0.0064 | 1.13 | 0.0705 (inactive) | 0.623 | -0.0994 | 1.13 | -0.087 (inactive) | -1.05 (inactive) | 0.41 (inactive) | 1.6 | 1.06 (inactive) | -0.139 | 0.798 | 0.983 | -0.0829
10 | CCOC(=O)C1=CC[C@@H](c2cccc(Cl)c2)N(S(=O)(=O)c2ccc(C)cc2)[C@H]1c1ccc(C#N)cc1 | 0.128 | 0.0669 | 0.104 | 0.862 | 1.65 | 1.61 | 1.15 | -0.534 (inactive) | 0.751 | 0.0274 | 1.56 | 0.914 (inactive) | 1.99 (inactive) | 2.58 (inactive) | 3.18 | -1.2 (inactive) | -0.0018 | 0.156 | 1.05 | 0.191

Source: PubChem BioAssay
